# HCV inh: inhibitors of hepatitis C virus infection. Huh7.5.1 HCVcc-Cre infection, luciferase reporter, 44 h. Potency, µM (titrated, usually from 41.8 µM), without a hit: top-dose activity change, negative = inhibition, actives largely listed as inhibitors. 3.4% of 340,000 active. AID 651820; active = well fitted inhibition curve with a large enough effect; inconclusive = small, poorly fitted or top-dose-only effect, or another doubt; inactive = no such curve, though single readings can be large or run the other way; also: potency is read from the fitted curve at half-maximal effect
#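 Infectious HCV cell culture screen: compound-treated cells (1,000/well, pre-plated 4 h) are infected with HCVcc-Cre at roughly 0.5 moi and grown 44 h. Infection is quantified by luciferase signal after 15 min substrate incubation at room temperature.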
# FMDV inh: blocks foot and mouth disease virus; FMDV antiviral cell-based qHTS; Potency, µM (doses to about 57.9 µM), without a hit: at the top dose activity change, negative = inhibition, hits mostly inhibitors; 1.2% of 410,000 active; calls by dose curve; tested in HEK293T cells; also: read-out not given here; potency is read from the fitted curve at half-maximal effect; nearly all actives have a fitted effect of over 45% in size
# Vaccinia mCherry: vaccinia inhibition (mCherry reporter); 0.63% of 310,000 active; Vaccinia virus mCherry reporter infection, fluorescence; AID 720579; Potency, µM (top dose mostly 36.5 µM), without a hit: top-dose activity change, negative = inhibition, usual class: inhibitors; calls by dose curve; tested in A549 cells; also: potency is read from the fitted curve at half-maximal effect; nearly all actives have a fitted effect of over 35% in size
# HCMV inh: human cytomegalovirus inhibition. HFF cells, HCMV-luciferase reporter, 72 h; stronger effect = lower value. 4.5% of 410,000 active. activity change, negative = inhibition, % at 57.5 µM; in the data active = activity change below about -60%; inconclusive = no clear call, values can overlap the other calls; inactive = above about -39%
#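 Cell-based, HFFs, 1000 cells/well, 16 h 37C; cpds in DMSO + HCMV-luc, MOI 1 PFU/cell; 72 h 37C; OneGlo luminescence after 5 min RT; norm. to buffer vs Salinomycin 10uM.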
# Vaccinia Venus: inhibitors of vaccinia virus (Venus reporter). Vaccinia virus Venus reporter expression, fluorescence. Potency, µM (series often up to 36.5 µM), inactives show at the highest dose activity change, negative = inhibition, usual class: inhibitors. 0.46% of 330,000 active; calls by dose curve; tested in A549 cells; also: potency is read from the fitted curve at half-maximal effect; nearly all actives have a fitted effect of over 30% in size
# The depositor's hits bear a star; i = inactive; u = inconclusive; x = no result given; + = active, no number; [ ] = another dose, or the depositor's remark. Compounds with a hit are over-represented: about 7.3% of the library has one in this group of screens. % is scaled to controls: 0 for no effect and ±100 for the full control effect.
SMILES,HCV inh,FMDV inh,Vaccinia mCherry,HCMV inh,Vaccinia Venus
Cc1c(O)c2c(c(C(=O)/C=C/c3ccccc3)c1O)OC(C)(C)C=C2,x,x,-13%,x,-19%
O=C1N=C(N2CCOCC2)S/C1=C\c1ccccc1OS(=O)(=O)c1ccccc1,-8%,-1%,x,u,x
O=C(Cn1cc(SCc2ccccc2Cl)c2ccccc21)N1CCCCCC1,x,-7%,i,43,-13%
COc1cc(C/C=C\c2ccccc2)c(OC)cc1O,x,-5%,x,x,x
O=C(NCc1ccco1)/C(=C/C=C\c1ccccc1)NC(=O)c1ccc(Br)o1,-13%,35%,-17%,-69*,-9%
Cc1ccc(C)c(NC(=O)CCc2ccc(C)o2)c1,-1%,-4%,x,-14,x
COc1cc(-c2[nH]ncc2CN2CCN(c3cccc(C)n3)CC2)cc(OC)c1OC,11µM*,-28%,i[7.34 µM],10,0%[7.34 µM]
Cc1ccccc1[N+](=O)[O-],2%,-24%,-3%,16,-7%
COc1cccc(C2=NOC(C(=O)Nc3cccnc3Cl)C2)c1OC (stereo unspecified),3%,-7%,-4%,-37,-8%
Cc1ccc(C)c(Nc2nc(-c3ccccc3)c3cc(Br)ccc3n2)c1,x,-16%,3%,-15,9%
Cc1ccc(S(=O)(=O)NCC(c2cccnc2)N2CCOCC2)cc1 (stereo unspecified),3%,0%,x,-79*,x
Cc1cc(N(C)Cc2ccccc2)nc(-c2ccccc2)n1,10µM*,-14%,x,58,x
Cc1c(C(=O)NCc2ccc(Cl)cc2)sc2nc3n(c(=O)c12)CCC3,x,-2%,-25%,-5,-11%
CCOC(=O)C1(CCOc2ccccc2)CCN(Cc2ccc(OC)c(O)c2)CC1,u,u,x,43,x
O=C(CCl)c1ccc2c(c1)CCN2C(=O)C1CCCCC1,u,20µM*,i,33,-12%
COc1cccc2c1C(=O)c1c(O)c3c(c(O)c1C2=O)CC(O)(C(=O)CO)CC3OC1CC(N(C)C)C(O)C(C)O1 (stereo unspecified),u,-5%,i,-98*,i
CC(NC(=O)Nc1ccc(Cl)c(Cl)c1)C(c1ccccc1)N1CCOCC1 (stereo unspecified),u,-18%,x,-95*,x
CN1CCN(C(=O)CCn2c(=O)c3cccn3c3cccnc32)CC1,16%,-5%,-7%,+,-7%
C/C(=C\c1ccccc1)C(=O)NCCN1CCOCC1,15%,5%,-14%,-6,1%
Cc1cc(C)n(-c2ccc(C(=O)OCC(=O)N(CC(C)C)C3CCS(=O)(=O)C3)cc2)n1 (stereo unspecified),-3%,21%,x,-86*,x
CC(=O)c1nn(-c2cccc(Br)c2)cc1C(=O)c1ccc(C)cc1,u,8%,x,-69*,x
COCCNC(=O)c1oc2ccc3c(c2c1C)C(O)CC(C)(C)O3 (stereo unspecified),6%,13%,x,40,x
Cc1cc(Nc2nc3ccccc3nc2Cl)n(-c2ccccc2)n1,u,u,x,-90*,x
COc1cc(OC)c2c(C)c(CC(=O)NCc3ccccc3OC)c(=O)oc2c1,x,-10%,0%,-7,9%
Cc1c(C(=O)N2CCCCC2c2cccnc2)sc2ncnc(NCc3cccs3)c12 (stereo unspecified),x,8%,-6%,x,-28%
SMILES,HCV inh,FMDV inh,Vaccinia mCherry,HCMV inh,Vaccinia Venus
Cc1nc2c(-c3ccc(F)cc3)cnn2c(N)c1-c1ccccc1,14µM*,16µM*,x,-72*,x
Cc1nc2c(-c3ccc(Cl)cc3)cnn2c(N)c1-c1ccc(F)cc1,-3%,0.79µM*,x,u,x
CN(CC(=O)Nc1c(Cl)cccc1Cl)C(=O)C1CSC2(C)CCC(=O)N12 (stereo unspecified),8%,-17%,-10%,0,-15%
N#Cc1nc(N2CCCCC2)nc(N2CCOCC2)n1,u,x,-3%,26,-21%
CN1C(=O)C(C2(O)C(=O)N(Cc3ccccc3)c3cc(F)ccc32)c2ccccc21 (stereo unspecified),x,x,x,-23,x
COc1ccccc1-c1cc(C(F)(F)F)nc(S(=O)(=O)CCCC(=O)NC(C)C)n1,u,8.9µM*,-8%,-22,-10%
COc1ccc(NS(=O)(=O)c2ccc(-n3nnc4ccccc43)c([N+](=O)[O-])c2)cc1,5%,7%,-3%,-63*,-11%
CCCCOC(=O)Nc1cc(Cl)ccc1C,-10%,2%,x,-81*,-12%
COCCCN(C(=O)c1ccccc1)c1nc(-c2ccc(OC)cc2)cs1,13µM*,-18%,x,-21,x
CC(C(=O)c1ccc(-c2ccccc2)cc1)[n+]1cccc(C(N)=O)c1 (stereo unspecified),10%,1%,-14%,5,-7%
COc1ccc(N/C=C2\CCOC2=O)cc1,16%,28%,x,4,x
Cc1ccc(N2C(=O)CS(=O)(=O)C23C(=O)N(Cc2ccc(Cl)cc2)c2ccccc23)cc1C (stereo unspecified),x,-1%,-5%,0,-2%
NC(N)=N/N=C/c1ccc2cccc(OCc3ccccc3)c2n1,13µM*,u,-14%,-39,-26%
COc1ccc(C(=O)c2ccc(Cl)c([N+](=O)[O-])c2)cc1,u,u,-4%,-83*,-28%
Cc1cc(S(=O)(=O)C(CNC(=O)COc2ccc(Cl)cc2)c2cccs2)ccc1F (stereo unspecified),x,u,-25%,-24,-26%
Cc1ccc(S(=O)(=O)NCc2ccc(C(=O)N3CCN(Cc4ccccc4)CC3)cc2)cc1,4µM*,x,-27%,-93*,u
CCOC(=O)C1=C(C)NC(=O)NC1c1ccc(Br)o1 (stereo unspecified),32%,1%,-16%,2,-18%
O=C(Nc1nc2cc(Cl)ccc2s1)C1CCCN(S(=O)(=O)c2cccc3cccnc23)C1 (stereo unspecified),11µM*,0%,-11%,x,u
CCOCCc1nn2c(=O)cc(CSCC(=O)Nc3cc(C)cc(C)c3)nc2s1,0%,1%,-4%,-62*,4%
COc1ccc(CCNC(=O)CCn2c(=O)c3cccn3c3ccc(F)cc32)cc1OC,x,-22%,-14%,-21,-7%
COc1ccccc1NC(=O)CSc1nncn2c1cc1sccc12,x,-15%,u,u,-30%
CCN(CC)S(=O)(=O)c1ccc(NC(=O)CC(NC(C)=O)c2ccccc2)cc1 (stereo unspecified),14%,14%,-9%,-81*,-14%
COC(=O)[C@@H]1[C@@H](CO)[C@@H]2Cn3c(ccc(Br)c3=O)[C@H]1N2CCc1ccccc1,x,x,x,12,x

# Compound activity as filed in PubChem BioAssay.
